Laboratory results reported in PubChem BioAssay (NCI).
This is part of a sample that, as a whole, favours compounds with a hit. Of some 83,000 tested, about 20% had one in any assay.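 Compound tested at a single concentration for 48 hours in 96-well plates; a percent growth value below 10 was scored as active.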 Active and inactive are the calls of the source.

Key:
Assay in all cases: NCI-60 one-dose screen, 48 h (100 = growth as untreated, 0 = no growth, -100 = all killed)
Conditions in all cases: 10 µM unless noted
[1] = tested on: NCI-H226 lung
[2] = tested on: NCI-H322M lung
[3] = tested on: HOP-62 NSCLC
[4] = tested on: NCI-H460 lung
[5] = tested on: HOP-92 NSCLC
[6] = tested on: NCI-H522 lung
[7] = tested on: A549/ATCC NSCLC
[8] = tested on: 786-0 renal
[9] = tested on: COLO 205 colon
[10] = tested on: DU-145 prostate
[11] = tested on: K-562 leukemia
[12] = tested on: MALME-3M melanoma
[13] = tested on: MDA-MB-231 breast
[14] = tested on: RXF 393 renal
[15] = tested on: SF-268 CNS
[16] = tested on: SF-295 CNS
[17] = tested on: SF-539 CNS
[18] = tested on: UACC-257 melanoma
[19] = tested on: M14 melanoma
[20] = tested on: HCT-15 colon

Measured: growth

CN(C)c1ccc(/C=C2\Cc3c(F)ccc(Br)c3C2=O)cc1
inactive: [1] 76.3% | [2] 85.6% | [3] 91.5% | [4] 88.7% | [5] 91.5% | [6] 96.1% | [7] 94.1% | [8] 98.2% | [9] 98.1% | [10] 97.5% | [11] 98.4% | [12] 92.8% | [13] 90.8% | [14] 108% | [15] 101% | [16] 101% | [17] 97.5% | [18] 91.3% | [19] 92.1% | [20] 96.9%

C#C[C@]1(O)CC[C@H]2[C@@H]3CC=C4c5sc(-c6ccc(F)cn6)nc5CC[C@]4(C)[C@H]3CC[C@@]21C
inactive: [1] 55.8% | [2] 65.4% | [3] 24.6% | [4] 10.4% | [5] 49.2% | [6] 56.9% | [7] 37.2% | [9] 92.2% | [10] 47.3% | [12] 67.6% | [13] 17.1% | [15] 23% | [19] 36.7% | [20] 30.5%
active: [8] -62.5% | [11] 6.31% | [14] -50.7% | [16] -70.6% | [17] -45.8% | [18] -31.8%

CC1=C(C)C(=O)C(Nc2ccccc2)=C(Cl)C1=O
inactive: [1] 96.9% | [2] 99.3% | [3] 92.6% | [4] 95.7% | [5] 46% | [6] 83.5% | [7] 99.8% | [8] 99.2% | [9] 107% | [10] 101% | [11] 15.9% | [12] 108% | [13] 15.4% | [14] 96.8% | [15] 95.4% | [16] 102% | [17] 95.4% | [18] 90.3% | [19] 95.9% | [20] 94.2%

CN1C(=O)N(c2ccccc2)C2N=C(N/N=C/c3ccccc3)SC21 (stereo not given)
inactive: [1] 58.7% | [2] 42.5% | [3] 39% | [5] 55.1% | [7] 33% | [8] 33.9% | [10] 19.6% | [11] 12% | [12] 47.9% | [13] 31.9% | [15] 55% | [16] 30.5% | [18] 64% | [20] 30.3%
active: [4] 9.53% | [6] -12.3% | [9] 3.78% | [14] -2.78% | [17] -6.36% | [19] -18.9%

O=c1[nH]c2ccc(Cl)cc2cc1CSc1ccccc1Nc1nccc(-c2ccc(Cl)cc2)n1
inactive: [1] 115% | [2] 101% | [3] 101% | [4] 95.3% | [5] 87.6% | [6] 97.3% | [7] 86.4% | [8] 93.6% | [9] 116% | [10] 94.5% | [11] 71.6% | [12] 90.4% | [13] 94.3% | [14] 84.7% | [15] 81.5% | [16] 96.3% | [17] 89.1% | [18] 100% | [19] 102% | [20] 91.5%

N#Cc1nc(-c2ccccc2)oc1S(=O)(=O)N1CCN(CCc2ccccn2)CC1
active: [6] -66% | [8] 8.4% | [11] 6.82% | [12] -66.9% | [14] -54.7% | [20] -27.2%
inactive: [1] 98.1% | [2] 95.6% | [3] 109% | [4] 100% | [5] 38.1% | [7] 103% | [9] 30.1% | [10] 75.4% | [13] 38.9% | [15] 109% | [16] 99.2% | [17] 68.7% | [18] 77% | [19] 15.2%

COc1ccc(C(=O)c2cc(C(=O)/C=C/c3c(Cl)cccc3Cl)c3cc(C)ccn23)cc1
inactive: [1] 103% | [2] 98.3% | [3] 98.5% | [4] 100% | [5] 97.3% | [6] 91.5% | [7] 99.6% | [8] 100% | [9] 108% | [10] 106% | [11] 94.2% | [12] 97.1% | [13] 96.9% | [14] 108% | [15] 98% | [16] 101% | [17] 94.6% | [18] 102% | [19] 99.5% | [20] 99.9%

Oc1c(Cl)cc(Cl)c2ccc(CN3CCCCC3)nc12
inactive: [1] 48.6% | [2] 37.9% | [3] 48.1% | [4] 22.2% | [5] 48.6% | [6] 34% | [7] 44.7% | [8] 36.1% | [9] 79.9% | [10] 44% | [11] 21.9% | [12] 31.4% | [13] 40.4% | [14] 78.2% | [15] 41.9% | [16] 26.5% | [17] 29.1% | [18] 43.1% | [20] 26.7%
active: [19] 8.72%

COc1ccc(-c2nc3ccc(-c4nnc(SCC(=O)Nc5ccc(C(C)=O)cc5)o4)cc3[nH]2)cc1
inactive: [1] 100% | [2] 110% | [3] 113% | [4] 103% | [5] 114% | [6] 103% | [7] 112% | [8] 105% | [9] 113% | [10] 110% | [11] 85.6% | [12] 87.8% | [13] 94.7% | [14] 122% | [15] 104% | [16] 97.5% | [17] 81.6% | [18] 124% | [19] 91.9% | [20] 100%

Cn1cc(-c2cc(N)n3nc(-c4cn(C)c5ccc(Br)cc45)cc3n2)c2cc(Br)ccc21
inactive: [1] 109% | [2] 86.2% | [3] 94.8% | [4] 69% | [5] 76.9% | [6] 102% | [7] 91% | [8] 94% | [9] 118% | [10] 60.5% | [12] 102% | [13] 63.3% | [14] 147% | [15] 82.5% | [16] 105% | [17] 85.2% | [18] 109% | [19] 65.5% | [20] 41.7%
active: [11] 5.07%

c1ccc2c(NCCCN3CCOCC3)c3oc4ccccc4c3nc2c1
active: [1] -11.3% | [2] -17.5% | [3] -13.4% | [4] 0.606% | [5] -22.9% | [6] -52.8% | [7] -62.1% | [8] 6.38% | [9] -67.8% | [10] 2.98% | [11] 2.74% | [12] -25.9% | [13] -27.9% | [14] -76.2% | [15] -3.87% | [16] -17.6% | [17] -29.5% | [18] -7.26% | [19] -32% | [20] 0.78%

COc1ccc(/C=C2\SC(=Nc3cc(C)on3)NC2=O)cc1
inactive: [1] 102% | [2] 97.7% | [3] 96% | [4] 103% | [5] 94.4% | [6] 100% | [7] 102% | [8] 102% | [9] 103% | [10] 109% | [11] 100% | [12] 95.9% | [13] 106% | [14] 102% | [15] 104% | [16] 95.2% | [17] 99.3% | [18] 96.7% | [19] 92.2% | [20] 99.3%

CCCC(=O)NC(c1cccnc1)c1cc(C)c2cccnc2c1O (stereo not given)
inactive: [1] 52.6% | [2] 32.4% | [3] 34.4% | [4] 19.3% | [5] 49.1% | [6] 22.2% | [7] 48.4% | [8] 38.9% | [9] 12.7% | [10] 47.2% | [11] 22.6% | [12] 53.1% | [13] 35.5% | [14] 81.9% | [15] 42.1% | [16] 32.3% | [17] 23.3% | [18] 20.9% | [19] 27.5% | [20] 24.2%

CN(C)CCCNc1c2ccc(Cl)cc2nc2c1oc1ccccc12
active: [1] 1.58% | [2] -9.39% | [4] -3.28% | [5] -1.97% | [6] 2.37% | [7] -40.4% | [8] 2.06% | [9] 1.47% | [10] 4% | [11] 3.28% | [13] -17.5% | [14] -68.1% | [16] -25.1% | [17] -68.7% | [20] -20.6%
inactive: [3] 46.9% | [12] 14.6% | [15] 23% | [18] 32% | [19] 15.5%

N#Cc1c(-c2ccc(Cl)cc2)nc(SCc2ccc(F)cc2)nc1N1CCNCC1
inactive: [1] 101% | [2] 76.7% | [3] 80.8% | [6] 94.1% | [7] 60.2% | [8] 62.5% | [10] 61% | [12] 88.3% | [13] 16.2% | [14] 58.5% | [15] 73.3% | [16] 96.8% | [17] 75.9% | [18] 86.4% | [19] 72.8%
active: [4] -70.2% | [5] 6.64% | [9] -27.2% | [11] -34.5% | [20] 1.29%
